Laboratory results from PubChem BioAssay (NCATS).
Records with an inconclusive call do not appear. A call without a number means that no potency is given here. Active and inactive are the calls of the source. Unless noted, calls come from the whole dose curve; as a rule, active = well fitted curve in the direction sought with a large enough effect; inconclusive = small, poorly fitted or top-dose-only effect, or another doubt; inactive = no such curve, though single readings can be large; an effect the other way counts as inactive or inconclusive.

Legend:
[1] = molecular target: Calcium and integrin-binding protein 1 (Homo sapiens) (UniProt Q99828); assay: Primary qHTS for Identification of Calcium Integrin Binding Protein 1 (CIB1) Competitor (AID 1508620);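 note: GST tagged CIB1 binding a fluorescein labelled alphaIIb integrin peptide tracer; top concentration of the series differs between compounds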
Sequence of Calcium and integrin-binding protein 1 (Homo sapiens) (Q99828 whole entry, looked up): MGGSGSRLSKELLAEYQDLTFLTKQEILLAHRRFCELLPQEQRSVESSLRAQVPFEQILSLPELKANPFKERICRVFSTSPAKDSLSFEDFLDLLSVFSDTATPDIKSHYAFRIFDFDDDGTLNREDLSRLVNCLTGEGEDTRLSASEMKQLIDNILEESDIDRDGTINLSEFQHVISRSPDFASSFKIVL
Summary of the method: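 CIB1-GST (1 uM final) and compound incubated 15 min at room temperature before adding FITC-alphaIIb peptide tracer (100 nM final). Competition for binding read by fluorescence polarization (ex 480, em 540) after another 15 min at room temperature.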

[2] = Primary qHTS for inhibitors of nuclear receptor binding SET domain protein 2 (NSD2) in an isogenic RCH-ACV NSD2 p.E1099K mutant (9B) (AID 1645876); note: potency is the fitted concentration of half-maximal effect; nearly all actives have a fitted effect of over 70% in size
[3] = Primary qHTS for inhibitors of nuclear receptor binding SET domain protein 2 (NSD2) in an RCH-ACV wild type WT cells (2C) (AID 1645877); note: potency is the fitted concentration of half-maximal effect; nearly all actives have a fitted effect of over 70% in size
[4] = tested on: Nanoluciferase (engineered Oplophorus gracilirostris luciferase); assay: Primary Nanoluciferase (NLuc) qHTS assay for identification of artifact compounds. (AID 1845222); note: series mostly up to about 54 µM
Summary of the method: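 Compounds are pinned into diluted (1:55) conditioned medium of NLuc-expressing S16 cells and held 15 min at room temperature protected from light. Nano-Glo substrate follows, and luminescence is read 5 min later.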

[5] = qHTS for differential inhibitors of proliferation of Plasmodium falciparum line GB4 (AID 1816); conditions: Potency: Plasmodium falciparum GB4 proliferation inhibition;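 note: parasite growth measured after 72 h incubation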
[6] = qHTS for differential inhibitors of proliferation of Plasmodium falciparum line 3D7 (AID 1876);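 note: parasite growth measured after three days of culture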
[7] = qHTS for differential inhibitors of proliferation of Plasmodium falciparum line Dd2 (AID 1882); conditions: Potency: Plasmodium falciparum Dd2 proliferation inhibition; note: series mostly up to about 29 µM; nearly all actives have a fitted effect of over 65% in size
Summary of the method: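 Dd2-infected erythrocytes (0.3% parasitemia, 2.5% hematocrit final) incubated with compound 72 h at 37 C, 5% CO2; lysed with saponin/Triton buffer containing SYBR Green I, incubated overnight in the dark, then read by fluorescence (485/535 nm). Normalized to 0.29 uM artemisinin and DMSO.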

[8] = qHTS for differential inhibitors of proliferation of Plasmodium falciparum line W2 (AID 1883); conditions: Potency: Plasmodium falciparum W2 proliferation inhibition;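 note: parasites grown with compound for 72 h before lysis and staining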
[9] = qHTS Assay for Modulators of Human Peripheral Myelin Protein 22 (PMP22) Expression/Activity (AID 1967; active = well fitted curve in the direction sought with a large enough effect in the signal ratio; the % refers to the signal ratio)
Summary of the method: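 Engineered MSC80 cells, Pmp22-promoter green and EF-alpha red luciferase reporters; 24h compound treatment at 37 °C. Concentration-response fits on green, red and ratio signals, each overlap-corrected, with %Activity normalized to untreated wells.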

[10] = molecular target: RecQ-like DNA helicase BLM (Homo sapiens) (UniProt P54132); assay: qHTS Validation Assay for Inhibitors of Bloom's syndrome helicase (BLM) (AID 2364)
Sequence of RecQ-like DNA helicase BLM (Homo sapiens) (P54132 whole entry, looked up): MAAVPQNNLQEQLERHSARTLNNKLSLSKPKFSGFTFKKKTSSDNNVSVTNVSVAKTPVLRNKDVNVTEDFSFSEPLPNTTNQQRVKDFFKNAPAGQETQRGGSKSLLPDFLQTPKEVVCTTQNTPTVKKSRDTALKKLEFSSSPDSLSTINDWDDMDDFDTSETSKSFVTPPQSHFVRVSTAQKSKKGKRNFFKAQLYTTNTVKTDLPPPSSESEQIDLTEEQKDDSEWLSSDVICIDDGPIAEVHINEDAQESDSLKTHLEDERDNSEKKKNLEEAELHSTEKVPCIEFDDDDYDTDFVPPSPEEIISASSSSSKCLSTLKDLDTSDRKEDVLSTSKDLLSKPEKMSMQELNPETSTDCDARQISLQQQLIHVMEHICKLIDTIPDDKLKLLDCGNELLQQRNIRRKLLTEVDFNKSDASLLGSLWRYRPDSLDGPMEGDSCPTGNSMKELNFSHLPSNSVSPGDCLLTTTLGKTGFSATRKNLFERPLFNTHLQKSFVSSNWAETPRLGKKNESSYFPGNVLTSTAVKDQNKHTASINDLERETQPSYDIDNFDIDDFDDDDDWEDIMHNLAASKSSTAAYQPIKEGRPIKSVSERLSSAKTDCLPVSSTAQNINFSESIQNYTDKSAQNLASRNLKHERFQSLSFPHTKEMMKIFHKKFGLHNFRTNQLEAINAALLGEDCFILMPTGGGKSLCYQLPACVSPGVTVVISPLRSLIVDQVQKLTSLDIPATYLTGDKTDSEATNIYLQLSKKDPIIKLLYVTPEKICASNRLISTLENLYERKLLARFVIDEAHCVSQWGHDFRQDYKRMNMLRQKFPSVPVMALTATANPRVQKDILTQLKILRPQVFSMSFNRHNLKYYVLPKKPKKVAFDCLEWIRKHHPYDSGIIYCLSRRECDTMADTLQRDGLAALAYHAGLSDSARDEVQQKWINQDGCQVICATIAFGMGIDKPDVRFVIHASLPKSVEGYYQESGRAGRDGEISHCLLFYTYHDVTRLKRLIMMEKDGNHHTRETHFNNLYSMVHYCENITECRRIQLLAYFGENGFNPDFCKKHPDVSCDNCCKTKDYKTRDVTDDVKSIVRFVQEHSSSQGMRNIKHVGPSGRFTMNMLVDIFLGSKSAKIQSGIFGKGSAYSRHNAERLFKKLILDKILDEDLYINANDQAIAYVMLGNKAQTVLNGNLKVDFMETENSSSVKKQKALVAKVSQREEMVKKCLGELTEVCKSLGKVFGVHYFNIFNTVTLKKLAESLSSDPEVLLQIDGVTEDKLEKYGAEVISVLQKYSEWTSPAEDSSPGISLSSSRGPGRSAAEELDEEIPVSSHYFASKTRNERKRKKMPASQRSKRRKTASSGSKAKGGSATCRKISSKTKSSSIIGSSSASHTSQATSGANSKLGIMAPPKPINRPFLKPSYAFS
Summary of the method: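 Forked 20-bp duplex substrate (200 nM, TAMRA/BHQ-2) plus 2 mM ATP added after 15 min compound preincubation with 50 nM enzyme, pH 8.0, poly(dI-dC) 2.5 ug/ml. Strand separation followed by fluorescence (525/598 nm) over 2 h, normalized to enzyme-free and DMSO controls.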

[11] = molecular target: Voltage-gated inwardly rectifying potassium channel KCNH2 (Homo sapiens) (UniProt Q12809); assay: qHTS Assay for Small Molecule Inhibitors of the Human hERG Channel Activity (AID 588834);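 note: top concentration of the series differs between compounds; lower thallium flux fluorescence means stronger hERG block; nearly all actives have a fitted effect of over 50% in size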
Sequence of Voltage-gated inwardly rectifying potassium channel KCNH2 (Homo sapiens) (Q12809 whole entry, looked up): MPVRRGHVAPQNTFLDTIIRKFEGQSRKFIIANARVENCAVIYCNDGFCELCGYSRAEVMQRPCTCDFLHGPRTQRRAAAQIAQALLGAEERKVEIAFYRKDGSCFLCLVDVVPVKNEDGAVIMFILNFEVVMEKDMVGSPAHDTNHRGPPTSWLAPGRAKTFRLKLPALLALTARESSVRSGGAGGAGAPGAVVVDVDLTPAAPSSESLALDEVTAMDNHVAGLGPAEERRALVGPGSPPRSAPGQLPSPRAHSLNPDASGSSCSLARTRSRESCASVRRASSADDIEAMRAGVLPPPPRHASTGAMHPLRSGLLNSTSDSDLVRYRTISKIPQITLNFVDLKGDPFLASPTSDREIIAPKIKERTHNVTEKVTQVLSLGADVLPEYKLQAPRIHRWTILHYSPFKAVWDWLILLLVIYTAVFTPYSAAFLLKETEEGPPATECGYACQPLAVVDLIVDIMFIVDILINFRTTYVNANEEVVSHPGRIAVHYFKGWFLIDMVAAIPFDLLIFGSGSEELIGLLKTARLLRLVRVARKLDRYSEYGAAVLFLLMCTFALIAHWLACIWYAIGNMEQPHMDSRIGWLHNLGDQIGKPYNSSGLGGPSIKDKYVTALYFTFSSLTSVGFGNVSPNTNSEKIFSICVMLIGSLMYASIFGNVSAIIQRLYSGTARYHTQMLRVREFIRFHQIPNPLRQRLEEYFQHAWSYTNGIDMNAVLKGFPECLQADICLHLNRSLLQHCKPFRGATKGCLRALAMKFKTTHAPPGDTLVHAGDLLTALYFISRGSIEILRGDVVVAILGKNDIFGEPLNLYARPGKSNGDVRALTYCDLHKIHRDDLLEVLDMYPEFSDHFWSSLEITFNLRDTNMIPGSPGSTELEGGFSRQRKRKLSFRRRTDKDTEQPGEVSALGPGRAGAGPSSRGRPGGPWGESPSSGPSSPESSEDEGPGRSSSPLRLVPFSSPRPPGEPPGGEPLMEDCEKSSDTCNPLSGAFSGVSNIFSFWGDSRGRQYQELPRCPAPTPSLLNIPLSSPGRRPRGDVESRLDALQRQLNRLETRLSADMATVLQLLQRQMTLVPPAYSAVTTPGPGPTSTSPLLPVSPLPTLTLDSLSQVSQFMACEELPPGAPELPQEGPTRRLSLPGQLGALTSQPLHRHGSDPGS
Summary of the method: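 Blockade is seen as reduced FluxOR thallium-flux fluorescence in U2OS cells expressing hERG from a BacMam construct, in Opti-MEM with 2% FCS. Concentration-response data fitted to the Hill equation for AC50.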

Row | SMILES | outcome [1] | Potency [2] | Potency [3] | Potency [4] | Potency [5] | Potency [6] | Potency [7] | Potency [8] | outcome [9] | Potency [10] | Potency [11]
1 | O=C(CCCCCCC(=O)Nc1ccc(C2OC(CSc3nc(-c4ccccc4)c(-c4ccccc4)o3)CC(c3ccc(CO)cc3)O2)cc1)NO (stereo unspecified) | inactive | 5.15 µM (active) | 3.65 µM (active) | inactive |  |  |  |  |  |  | 
2 | NC(CCC(=O)NCS(=O)(=O)O)C(=O)O (stereo unspecified) |  |  |  |  | inactive | inactive | inactive | inactive | inactive | inactive | inactive
